Measurements from the supplement of paper PMC10338343.
± gives the standard deviation.

Test system: EfPiwi piRISC loaded with L1MC piRNA (26 nt)
Assay: pre-steady-state target cleavage rate (min^-1); auxiliary factor: 500 nM Ephydatia muelleri Gtsf1; guide: L1MC piRNA 5'p-UAACUAAAUACUAUGCAAGCUGUAGG; MIWI and MILI are mouse PIWI proteins and EfPiwi is from a freshwater sponge; tags in brackets are library labels; higher = faster piRNA-guided slicing of the target
Outline: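 The pre-steady-state cleavage rate was calculated from a burst-and-steady-state fit. Data came from Cleave-'n-Seq, in which […] transcribed, DNA-blocked target RNA library was mixed with 1 nM active affinity-purified piRISC carrying one synthetic guide, with or without 500 nM GTSF1 partner protein, in HEPES–potassium acetate buffer at 33 °C for 0–8 or 0–960 min. Uncleaved targets were sequenced and normalised to depth and to weakly complementary targets, three trials were pooled, and k3 was capped at 0.0001 min^-1.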

| Sequence | pre-steady-state target cleavage rate |
| --- | --- |
| UCCUGGAUGAGCUUGCAUAGUAUAUAGUUA | 0.00625 ± 0.0026 |
| UCCUGGAUGUCGAAGGAUAGUUUUUAGUUA | < 0.0001 |
| UCCUCCUACAGCUUCCAAAGUAUUUAGUUA | 0.00527 ± 0.0019 |
| UCCUGGAUGUCGAACCAUAGUAUUUAGUUC [g2:g15:cont:t1C] | < 0.0001 |
| UCCUGGAUGUCGAACCAUAGUAUUUCGUUA | < 0.0001 |
| UCCUGCUACUCCUUGCAUAGUAUUUAGUAA | 0.00443 ± 0.003 |
| UCCUGGAUGAGCUUGCAUACUAUUUAGAAA | 0.00478 ± 0.0029 |
| UCCUCCUACACCUUGCAUUGUAUUUAGUUA | 0.0139 ± 0.0056 |
| UCCUGCUUCAGCUUGCAUAGUAUUUUGUUA | 0.00635 ± 0.0022 |
| UCCUGGAUCAGCUUGCAUAGUAUUUUGAUA | 0.00716 ± 0.003 |
| UCCUGGAUCAUGCUUGCAUAGUAUUUAGUUA | 0.0911 ± 0.025 |
| UCCUCCUACAGCAUGCAUAGAAUUUAGUUA | 0.00245 ± 0.0015 |
| UCCUGGAUGGGCUUGCAUAGUAUUUAGUUA | 0.0238 ± 0.0063 |
| UCCUGCUACAGCUUCCAUAGUAUUUUCAAA | 0.0032 ± 0.0021 |
| UCCUCCUACAGCUUGCAUAGUAUUUGGUUA | 0.00583 ± 0.0021 |
| UCCUCCUACAGCUUGGAUAGUAUUUUCAAA | 0.00297 ± 0.0022 |
| UCCUGGAUGUGCUUGCAUAGUAUUUAGCUA | 0.00363 ± 0.0021 |
| UCCUGGAUGUCGAACCAAAGUAUUUAGUUA | < 0.0001 |
| UCCUGGAUGUGACUUGCAUAGUAUUUAGUUA | 0.00497 ± 0.0028 |
| UCCUGCUACACCUUGCAAAGUAUUUAGUUA | 0.00571 ± 0.0021 |

| Sequence | pre-steady-state target cleavage rate |
| --- | --- |
| UCCUCCAUACAGCUUGCAUAGUAUUUAGUUA | 0.00733 ± 0.0027 |
| UCCUGGUCCAGCUUGCAUAGUAUUUAGUUA | 0.0262 ± 0.007 |
| UCCUGGAUGUCCUUAGCAUAGUAUUUAGUUA | 0.00479 ± 0.003 |
| UCCUGCUACAGCUUGCAUAGUAUUUAAGUUA | 0.00777 ± 0.0034 |
| UCCUGGAUCAGCUUGCAUAGUAUUUAGGUUA | 0.00516 ± 0.0024 |
| UCCUGGAUGAAGCUUGCAUAGUAUUUAGUUA | 0.0366 ± 0.0082 |
| UCCUGGAACACCUUGCUUAGUAUUUAGUUA | 0.0036 ± 0.0033 |
| UCCUGCUACAGCUUGCAUAGUUAUUAGAAA | 0.00309 ± 0.0025 |
| UCCUGCUACAGCAUGCAUAGUAUUAAGUUA | 0.00828 ± 0.0024 |
| UCCUGGAUGUCGAAGCAUACUAUUUUGUUA | < 0.0001 |
| UCCUCCUACAGGUUCCAUAGUAUUUAGUUA | 0.0023 ± 0.0012 |
| UCCUGGAUGUGCUUGCAUAGUAUUUACUAA | 0.146 ± 0.073 |
| UCCUGCUACAGCUUGCUUACUAUUUAGUUA | 0.0113 ± 0.005 |
| UCCUGGUACUGCUUGCAUAGUAUUUAGUAA | 0.00428 ± 0.0018 |
| UCCUGGAUCACCUUGCAUAGUAUUUAGAUA | 0.00551 ± 0.005 |
| UCCUCCUACAGCUUGCAUAGUAUUAUCAAA | 0.00273 ± 0.0027 |
| UCCUGGAUGUCGAUGCAUAGUAUUUAGUAA | 0.00329 ± 0.0032 |
| UCCUGCUACAGCUUCCAUAGUAUUUAGAUA | 0.00303 ± 0.00093 |
| UCCUGGUACAGCUUCCAUAGUAUUUAGUUA | 0.00258 ± 0.0017 |
| UCCUCGUACAGCUUGCAUAGUAUUUAGUUA | 0.163 ± 0.036 |
